An excerpt weighted towards active compounds, which were near 8.3% of everything screened.
MARV entry inh = Marburg virus entry inhibition; Marburg virus pseudotyped entry inhibition, cell reporter; Potency, µM (series often up to 37.8 µM), most hits filed as inhibitors; hit rate 1.8% among 300,000; calls by dose curve; tested in HEK293 cells
Giardia FBPA inh = inhibitors of Giardia lamblia fructose-1,6-bisphosphate aldolase; purified Giardia FBPA; Potency, µM (series often up to 59.6 µM), usual class: inhibitors; A8B2U2; hit rate 0.71% among 290,000; also: nearly all actives have a fitted effect of over 55% in size
Target sequence (A8B2U2 whole entry, looked up): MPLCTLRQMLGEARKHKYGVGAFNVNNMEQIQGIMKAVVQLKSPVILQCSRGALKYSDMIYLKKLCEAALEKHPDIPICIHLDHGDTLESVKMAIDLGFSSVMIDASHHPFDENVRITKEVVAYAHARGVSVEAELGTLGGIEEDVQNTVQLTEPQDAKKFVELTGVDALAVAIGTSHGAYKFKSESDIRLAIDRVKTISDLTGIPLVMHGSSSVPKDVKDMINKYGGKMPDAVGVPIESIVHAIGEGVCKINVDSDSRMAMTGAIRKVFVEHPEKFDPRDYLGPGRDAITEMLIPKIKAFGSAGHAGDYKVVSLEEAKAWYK
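40 nM FBPA preincubated 10 min at RT with compound (up to 57.5 uM final), then substrate plus GAPDH/TPI/NAD/arsenate coupling and diaphorase/resazurin added. Fluorescence read after 20 min at RT, 525/598 nm.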
FMDV inh = antivirals against foot and mouth disease virus | Potency, µM (top dose mostly 57.9 µM), hits mostly inhibitors | hit rate 1.2% among 410,000 | FMDV antiviral cell-based qHTS; calls by dose curve; tested in HEK293T cells; also: read-out not given here; nearly all actives have a fitted effect of over 45% in size
HCMV antiviral = inhibitors of human cytomegalovirus; hit rate 4.5% among 410,000; HFF cells, HCMV-luciferase reporter, 72 h; active compounds read low; activity change, negative = inhibition, % at 57.5 µM; AID 1259415; in the data active = activity change below about -60%; inconclusive = no clear call, values can overlap the other calls; inactive = above about -39%
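HFF cells seeded 16 h at 37C, treated with compounds, infected with luciferase-reporter HCMV at MOI 1 PFU/cell; luciferase read at 72 h post infection, normalized to buffer-only and Salinomycin controls.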
Lassa entry inh = Lassa virus entry inhibition; Lassa virus pseudotype entry inhibition, cell reporter; Potency, µM (series often up to 37.9 µM), hits mostly inhibitors; hit rate 1.2% among 300,000; AID 540256; calls by dose curve; tested in HEK293 cells; also: nearly all actives have a fitted effect of over 50% in size
HCV inhibitor = blocks hepatitis C virus | Huh7.5.1 HCVcc-Cre infection, luciferase reporter, 44 h | Potency, µM (highest dose often 41.8 µM), usual class: inhibitors | hit rate 3.4% among 340,000
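Seed cells (1,000/well) for 4 h; treat with compound and infect with HCVcc-Cre, moi about 0.5. Incubate 44 h, then detect luciferase activity.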
Each line names hits and unclear results; the compound was inactive in the other large screens. Unless noted, calls follow the shape of the dose curve; as a rule, active = well fitted curve in the direction sought with a large enough effect; inconclusive = small, poorly fitted or top-dose-only effect, or another doubt; inactive = no such curve, though single readings can be large; an effect the other way counts as inactive or inconclusive.

Cc1cc(C)cc(NC(=O)C(=O)NCC(c2cccnc2)N2CCc3ccccc32)c1 (stereo not drawn)	none (no result: MARV entry inh, Giardia FBPA inh, HCV inhibitor)
COc1cccc(F)c1-c1nc2ccccc2n1C(C(=O)Nc1c(C)cccc1C)c1ccccc1 (stereo not drawn)	none (no result: MARV entry inh, Giardia FBPA inh, FMDV inh, Lassa entry inh, HCV inhibitor)
CCOC(=O)N1CCN(C(=O)COc2cccc3c2CCN(Cc2ccc(F)cc2)C3=O)CC1	MARV entry inh inconclusive, FMDV inh 14.1µM, HCMV antiviral -66.7, HCV inhibitor inconclusive
COc1cccc(-c2cc(C(F)(F)F)n3ncc(C(=O)OC(C)C)c3n2)c1	MARV entry inh inconclusive (no result: Giardia FBPA inh, HCV inhibitor)
Cc1cc(C)c(NC(=O)CSc2nccn2Cc2ccco2)c(C)c1	none (no result: MARV entry inh, Giardia FBPA inh, HCV inhibitor)
COc1ccccc1N1CCN(CC(O)COc2ccc(S(=O)(=O)N3CCOCC3)cc2)CC1 (stereo not drawn)	MARV entry inh inconclusive, HCMV antiviral -70, HCV inhibitor inconclusive (no result: FMDV inh)
COCCCNc1nc(-c2ccc(Cl)cc2)nc2ccccc12	MARV entry inh 11.2µM, Lassa entry inh inconclusive, HCV inhibitor 12.6µM
CCN(CC)CCCNc1nc2ccccc2c2nc(-c3ccncc3)nn12	MARV entry inh 7.94µM, HCMV antiviral inconclusive, Lassa entry inh inconclusive, HCV inhibitor inconclusive
O=C(N/N=C/c1cc([N+](=O)[O-])ccc1O)C1CCCCC1	MARV entry inh inconclusive, HCMV antiviral -66, Lassa entry inh inconclusive
c1ccc(Cn2c(-c3ccco3)nc3nc4ccccc4nc32)cc1	MARV entry inh inconclusive, Lassa entry inh inconclusive, HCV inhibitor inconclusive
O=C(NC(=S)N(CCc1ccccc1)CCc1ccccc1)c1ccco1	MARV entry inh inconclusive, Giardia FBPA inh inconclusive, Lassa entry inh 8.9µM
CN1C(=O)C(C(Nc2ccccc2)c2ccc(F)cc2)c2ccccc21 (stereo not drawn)	none (no result: MARV entry inh, Giardia FBPA inh, FMDV inh, Lassa entry inh, HCV inhibitor)
COc1cccc(C(=O)NC(=S)Nc2ccccc2N2CCCC2)c1	MARV entry inh inconclusive
COc1ccc(C(=O)c2ccc(O)cc2)c(O)c1O	Giardia FBPA inh 22µM (no result: MARV entry inh, HCMV antiviral, Lassa entry inh, HCV inhibitor)
O=C(NCc1cccc(F)c1)c1ccc(CS(=O)c2ccccc2Cl)o1 (stereo not drawn)	none (no result: MARV entry inh, Giardia FBPA inh, HCV inhibitor)
COc1ccc(OC)c(Nc2nc(N)nc(CCl)n2)c1	FMDV inh inconclusive, HCMV antiviral -99.1, Lassa entry inh inconclusive, HCV inhibitor 3.98µM
CC(C)C(=O)NNC(=O)CSc1ncnc2c1cnn2-c1ccccc1Cl	HCMV antiviral -65 (no result: MARV entry inh, Lassa entry inh)
CCCCCn1c(-c2ccco2)nc2nc3ccccc3nc21	MARV entry inh 11µM
Cc1ccccc1NC(=O)CCC(=O)N1CC(C)Sc2ccccc21 (stereo not drawn)	HCMV antiviral inconclusive (no result: MARV entry inh, Giardia FBPA inh, HCV inhibitor)
Cn1nc(CC(=O)Nc2ccc(N3CCN(C(=O)OC(C)(C)C)CC3)cc2)c2ccccc2c1=O	FMDV inh inconclusive, HCMV antiviral -79.0, HCV inhibitor inconclusive
Cc1nn(C)cc1C(C)NC(=O)c1cc(COc2c(F)cccc2F)on1 (stereo not drawn)	none (no result: MARV entry inh, Lassa entry inh)
Fc1ccccc1-c1csc(=Nc2cccnc2)n1CC1CCCO1 (stereo not drawn)	FMDV inh inconclusive, HCMV antiviral inconclusive, HCV inhibitor inconclusive
Fc1ccccc1-c1csc(=Nc2cccnc2)n1CCCn1ccnc1	MARV entry inh inconclusive, FMDV inh inconclusive, HCMV antiviral -90.2, HCV inhibitor 22.4µM
CCOC(=O)/C=C/C(=O)OCC(=O)Nc1cccc(Cl)c1Cl	none
CCOC(=O)C1=CCN(S(=O)(=O)c2ccc(Cl)cc2)C1c1cccc(C)c1 (stereo not drawn)	HCMV antiviral -86.7 (no result: MARV entry inh, Giardia FBPA inh, Lassa entry inh, HCV inhibitor)
COc1ccccc1Cn1ccn(Cc2c(F)cccc2Cl)c(=O)c1=O	none (no result: MARV entry inh, Giardia FBPA inh, HCV inhibitor)
COc1ccc(Cl)cc1NC(=O)NC(C)c1ccncc1 (stereo not drawn)	Giardia FBPA inh inconclusive, HCV inhibitor 7.08µM
Oc1ccc(N2Cc3ccccc3C2)cc1	MARV entry inh inconclusive, Lassa entry inh inconclusive (no result: HCMV antiviral)
CCOC(=O)CCN1C(=O)[C@H]2[C@H]3[C@H](O)[C@H](O)C/C(=N/OCC(C)C)[C@H]3CC[C@@H]2C1=O	none (no result: MARV entry inh, FMDV inh, HCMV antiviral, Lassa entry inh, HCV inhibitor)
CS(=O)(=O)Nc1cccc(NC(=O)C2Cc3c(-c4cccc(F)c4)ccnc3O2)c1 (stereo not drawn)	HCMV antiviral -77.9 (no result: MARV entry inh, Giardia FBPA inh, Lassa entry inh, HCV inhibitor)
